From article PMC7862700, “An all-to-all approach to the identification of sequence-specific readers for epigenetic DNA modifications on cytosine”

Legend:
Test in all cases: DAPPL (digital affinity profiling via proximity ligation, sequencing); 10 mM Tris-HCl pH 7.5, 50 mM NaCl, 1 mM DTT, 4% glycerol, room temperature, 30 min; GST-TFs on glutathione beads, 16-mer random dsDNA library, 0.1% formaldehyde crosslink after washing; high values mean tight binding
Conditions in all cases: protein: recombinant; tags: N-terminal GST; dsDNA, one strand shown
[1] = biological target: T1, ERF (Homo sapiens, UniProt P50548 1-548)
T1 sequence: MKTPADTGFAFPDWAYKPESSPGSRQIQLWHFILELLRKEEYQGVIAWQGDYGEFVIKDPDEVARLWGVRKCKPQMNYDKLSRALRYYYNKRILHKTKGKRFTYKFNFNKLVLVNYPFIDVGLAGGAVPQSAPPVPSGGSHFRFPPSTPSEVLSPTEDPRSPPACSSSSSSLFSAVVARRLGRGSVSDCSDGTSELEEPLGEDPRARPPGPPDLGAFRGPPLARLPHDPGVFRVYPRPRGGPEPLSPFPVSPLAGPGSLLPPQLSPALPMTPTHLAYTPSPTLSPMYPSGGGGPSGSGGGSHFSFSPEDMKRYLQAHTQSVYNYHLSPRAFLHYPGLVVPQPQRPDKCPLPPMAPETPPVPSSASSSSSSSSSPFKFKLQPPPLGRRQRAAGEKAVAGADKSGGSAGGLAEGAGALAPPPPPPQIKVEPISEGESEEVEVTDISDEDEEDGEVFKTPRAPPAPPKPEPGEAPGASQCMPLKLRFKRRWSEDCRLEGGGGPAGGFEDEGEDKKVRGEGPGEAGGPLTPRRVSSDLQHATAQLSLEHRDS
Procedure, shortened: (§1)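 Sequencing on an Illumina NextSeq500 followed washing, crosslinking with 0.1% formaldehyde, proximity ligation (BsaI/T4 ligase, 1 h, 37 °C) and PCR amplification of pools that had been incubated for 30 min at room temperature with 200 nmole of a random double-stranded 16-mer DNA library in Tris/NaCl/DTT/glycerol buffer. Each pool held DNA-barcoded human transcription factors, expressed in yeast as GST fusions and captured on glutathione beads, plus a tag-only sample. Binding signal is a hexamer's read frequency for a factor divided by its frequency in the tag-only sample.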

[2] = biological target: T2, ETV3L (Homo sapiens, UniProt Q6ZN32 1-361)
T2 sequence: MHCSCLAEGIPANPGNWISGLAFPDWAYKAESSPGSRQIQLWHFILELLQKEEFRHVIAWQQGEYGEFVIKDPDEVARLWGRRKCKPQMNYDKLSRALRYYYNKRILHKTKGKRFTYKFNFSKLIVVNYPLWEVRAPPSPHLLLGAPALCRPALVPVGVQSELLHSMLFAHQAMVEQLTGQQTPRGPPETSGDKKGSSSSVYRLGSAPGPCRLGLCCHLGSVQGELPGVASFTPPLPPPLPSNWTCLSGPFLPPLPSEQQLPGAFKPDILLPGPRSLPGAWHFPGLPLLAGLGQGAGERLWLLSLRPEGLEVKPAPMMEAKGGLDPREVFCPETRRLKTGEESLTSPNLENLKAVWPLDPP
Procedure, shortened: as §1

[3] = biological target: T3, ETS2 (Homo sapiens, UniProt P15036 1-469)
T3 sequence: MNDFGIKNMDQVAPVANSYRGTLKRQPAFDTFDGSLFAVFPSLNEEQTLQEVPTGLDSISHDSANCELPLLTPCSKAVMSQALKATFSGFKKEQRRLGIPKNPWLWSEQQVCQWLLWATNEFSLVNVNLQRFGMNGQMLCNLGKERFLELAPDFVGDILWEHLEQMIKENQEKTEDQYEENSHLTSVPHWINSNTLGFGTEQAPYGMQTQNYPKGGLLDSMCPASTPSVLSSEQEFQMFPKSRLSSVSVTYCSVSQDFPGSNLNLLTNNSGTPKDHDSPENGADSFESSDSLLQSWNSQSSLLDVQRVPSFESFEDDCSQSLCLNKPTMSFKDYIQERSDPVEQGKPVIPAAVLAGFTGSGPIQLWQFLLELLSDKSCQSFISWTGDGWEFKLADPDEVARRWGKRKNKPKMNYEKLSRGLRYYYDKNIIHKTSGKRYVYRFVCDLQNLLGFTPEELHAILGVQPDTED
Procedure, shortened: as §1

[4] = biological target: T4, SPDEF (Homo sapiens, UniProt O95238 1-335)
T4 sequence: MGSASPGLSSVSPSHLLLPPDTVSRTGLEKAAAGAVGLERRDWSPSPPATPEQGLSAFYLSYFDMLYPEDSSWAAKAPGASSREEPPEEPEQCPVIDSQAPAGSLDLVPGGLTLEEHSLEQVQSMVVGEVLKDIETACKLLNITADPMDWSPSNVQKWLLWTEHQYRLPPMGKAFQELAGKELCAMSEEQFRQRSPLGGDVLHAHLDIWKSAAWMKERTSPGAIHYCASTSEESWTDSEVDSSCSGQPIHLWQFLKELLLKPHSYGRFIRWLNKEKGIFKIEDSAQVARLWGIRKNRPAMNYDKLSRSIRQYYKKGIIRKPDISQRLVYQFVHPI
Procedure, shortened: as §1

[5] = biological target: T5, ETV7 (Homo sapiens, UniProt Q9Y603 1-341)
T5 sequence: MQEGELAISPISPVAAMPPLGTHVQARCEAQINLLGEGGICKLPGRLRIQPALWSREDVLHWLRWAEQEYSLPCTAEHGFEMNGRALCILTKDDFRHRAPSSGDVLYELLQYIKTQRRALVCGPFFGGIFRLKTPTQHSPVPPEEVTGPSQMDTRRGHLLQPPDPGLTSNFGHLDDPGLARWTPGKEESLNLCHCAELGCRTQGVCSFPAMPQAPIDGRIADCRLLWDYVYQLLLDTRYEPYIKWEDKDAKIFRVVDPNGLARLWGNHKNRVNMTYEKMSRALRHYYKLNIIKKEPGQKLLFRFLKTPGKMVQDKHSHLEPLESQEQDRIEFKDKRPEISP
Procedure, shortened: as §1

[6] = biological target: T6, ELF5 (Homo sapiens, UniProt Q9UKW6-2 1-255)
T6 sequence: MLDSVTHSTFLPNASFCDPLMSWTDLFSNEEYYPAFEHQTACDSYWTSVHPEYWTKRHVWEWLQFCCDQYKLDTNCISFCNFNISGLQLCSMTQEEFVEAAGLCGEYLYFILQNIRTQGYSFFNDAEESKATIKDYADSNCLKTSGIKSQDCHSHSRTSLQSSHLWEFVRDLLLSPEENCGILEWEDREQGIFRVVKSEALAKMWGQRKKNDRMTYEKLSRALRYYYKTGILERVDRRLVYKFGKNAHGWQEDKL
Procedure, shortened: as §1

[7] = biological target: T7, ETV3 (Homo sapiens, UniProt P41162-2 1-143)
T7 sequence: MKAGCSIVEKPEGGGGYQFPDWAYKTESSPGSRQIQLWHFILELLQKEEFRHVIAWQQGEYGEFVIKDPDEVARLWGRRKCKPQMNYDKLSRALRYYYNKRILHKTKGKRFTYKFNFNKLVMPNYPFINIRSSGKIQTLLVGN
Procedure, shortened: as §1

[8] = biological target: ETV6 (Homo sapiens, UniProt P41212 1-452)
Sequence of ETV6 (P41212 whole entry): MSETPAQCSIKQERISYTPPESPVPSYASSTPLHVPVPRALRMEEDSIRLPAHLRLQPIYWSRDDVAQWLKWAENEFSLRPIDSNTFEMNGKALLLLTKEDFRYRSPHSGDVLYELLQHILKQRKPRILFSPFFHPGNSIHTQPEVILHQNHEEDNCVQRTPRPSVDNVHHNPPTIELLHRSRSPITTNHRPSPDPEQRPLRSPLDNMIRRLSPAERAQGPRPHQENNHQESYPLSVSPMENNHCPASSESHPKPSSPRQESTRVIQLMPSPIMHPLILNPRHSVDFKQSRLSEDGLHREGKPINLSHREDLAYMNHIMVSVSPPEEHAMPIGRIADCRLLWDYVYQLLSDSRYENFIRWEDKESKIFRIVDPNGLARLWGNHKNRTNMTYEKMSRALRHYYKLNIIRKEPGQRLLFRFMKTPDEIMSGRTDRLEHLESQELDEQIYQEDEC
Procedure, shortened: as §1

Sequence	binding signal [1]	binding signal [2]	binding signal [3]	binding signal [4]	binding signal [5]	binding signal [6]	binding signal [7]	binding signal [8]
ACCTGG	1.17 fold enrichment (6-mer frequency, TF over GST control)	1.33 fold enrichment (6-mer frequency, TF over GST control)	1.26 fold enrichment (6-mer frequency, TF over GST control)	1.2 fold enrichment (6-mer frequency, TF over GST control)	1.29 fold enrichment (6-mer frequency, TF over GST control)	1.19 fold enrichment (6-mer frequency, TF over GST control)	1.21 fold enrichment (6-mer frequency, TF over GST control)	1.28 fold enrichment (6-mer frequency, TF over GST control)
AACCAT	1.07 fold enrichment (6-mer frequency, TF over GST control)	1.16 fold enrichment (6-mer frequency, TF over GST control)	1.12 fold enrichment (6-mer frequency, TF over GST control)	1.11 fold enrichment (6-mer frequency, TF over GST control)	1.15 fold enrichment (6-mer frequency, TF over GST control)	1.08 fold enrichment (6-mer frequency, TF over GST control)	1.16 fold enrichment (6-mer frequency, TF over GST control)	1.13 fold enrichment (6-mer frequency, TF over GST control)
CCTGCG	1.22 fold enrichment (6-mer frequency, TF over GST control)	1.49 fold enrichment (6-mer frequency, TF over GST control)	1.27 fold enrichment (6-mer frequency, TF over GST control)	1.23 fold enrichment (6-mer frequency, TF over GST control)	1.38 fold enrichment (6-mer frequency, TF over GST control)	1.3 fold enrichment (6-mer frequency, TF over GST control)	1.4 fold enrichment (6-mer frequency, TF over GST control)	1.35 fold enrichment (6-mer frequency, TF over GST control)
GTAACA	1.1 fold enrichment (6-mer frequency, TF over GST control)	1.07 fold enrichment (6-mer frequency, TF over GST control)	1.08 fold enrichment (6-mer frequency, TF over GST control)	1.14 fold enrichment (6-mer frequency, TF over GST control)	1.08 fold enrichment (6-mer frequency, TF over GST control)	1.1 fold enrichment (6-mer frequency, TF over GST control)	1.15 fold enrichment (6-mer frequency, TF over GST control)	1.09 fold enrichment (6-mer frequency, TF over GST control)
TGTTCG	1.2 fold enrichment (6-mer frequency, TF over GST control)	1.01 fold enrichment (6-mer frequency, TF over GST control)	1.15 fold enrichment (6-mer frequency, TF over GST control)	1.03 fold enrichment (6-mer frequency, TF over GST control)	1.15 fold enrichment (6-mer frequency, TF over GST control)	1.03 fold enrichment (6-mer frequency, TF over GST control)	1.01 fold enrichment (6-mer frequency, TF over GST control)	
CACCTC	1.21 fold enrichment (6-mer frequency, TF over GST control)	1.18 fold enrichment (6-mer frequency, TF over GST control)	1.06 fold enrichment (6-mer frequency, TF over GST control)	1.17 fold enrichment (6-mer frequency, TF over GST control)	1.17 fold enrichment (6-mer frequency, TF over GST control)	1.09 fold enrichment (6-mer frequency, TF over GST control)	1.15 fold enrichment (6-mer frequency, TF over GST control)	1.14 fold enrichment (6-mer frequency, TF over GST control)
TACTAG	1.07 fold enrichment (6-mer frequency, TF over GST control)	1.04 fold enrichment (6-mer frequency, TF over GST control)	1 fold enrichment (6-mer frequency, TF over GST control)	1.01 fold enrichment (6-mer frequency, TF over GST control)	1 fold enrichment (6-mer frequency, TF over GST control)			
AGCATT	1.04 fold enrichment (6-mer frequency, TF over GST control)	1.06 fold enrichment (6-mer frequency, TF over GST control)	1.11 fold enrichment (6-mer frequency, TF over GST control)	1.02 fold enrichment (6-mer frequency, TF over GST control)	1.14 fold enrichment (6-mer frequency, TF over GST control)	1.1 fold enrichment (6-mer frequency, TF over GST control)	1.09 fold enrichment (6-mer frequency, TF over GST control)	1.14 fold enrichment (6-mer frequency, TF over GST control)
TTACTG	1.2 fold enrichment (6-mer frequency, TF over GST control)	1.04 fold enrichment (6-mer frequency, TF over GST control)	1.09 fold enrichment (6-mer frequency, TF over GST control)	1.07 fold enrichment (6-mer frequency, TF over GST control)	1.14 fold enrichment (6-mer frequency, TF over GST control)	1.02 fold enrichment (6-mer frequency, TF over GST control)	1.21 fold enrichment (6-mer frequency, TF over GST control)	1.17 fold enrichment (6-mer frequency, TF over GST control)
CCATCC	1.12 fold enrichment (6-mer frequency, TF over GST control)	1.31 fold enrichment (6-mer frequency, TF over GST control)	1.23 fold enrichment (6-mer frequency, TF over GST control)	1.56 fold enrichment (6-mer frequency, TF over GST control)	1.24 fold enrichment (6-mer frequency, TF over GST control)	1.3 fold enrichment (6-mer frequency, TF over GST control)	1.27 fold enrichment (6-mer frequency, TF over GST control)	1.2 fold enrichment (6-mer frequency, TF over GST control)
AACCGG	1.42 fold enrichment (6-mer frequency, TF over GST control)	1.43 fold enrichment (6-mer frequency, TF over GST control)	1.46 fold enrichment (6-mer frequency, TF over GST control)	1.8 fold enrichment (6-mer frequency, TF over GST control)	1.36 fold enrichment (6-mer frequency, TF over GST control)	1.52 fold enrichment (6-mer frequency, TF over GST control)	1.6 fold enrichment (6-mer frequency, TF over GST control)	1.5 fold enrichment (6-mer frequency, TF over GST control)
TTGGGT	1.27 fold enrichment (6-mer frequency, TF over GST control)	1.1 fold enrichment (6-mer frequency, TF over GST control)	1.03 fold enrichment (6-mer frequency, TF over GST control)	1.04 fold enrichment (6-mer frequency, TF over GST control)	1.08 fold enrichment (6-mer frequency, TF over GST control)	1.08 fold enrichment (6-mer frequency, TF over GST control)		
TGAAAA	1.04 fold enrichment (6-mer frequency, TF over GST control)	1.07 fold enrichment (6-mer frequency, TF over GST control)	1.11 fold enrichment (6-mer frequency, TF over GST control)	1.01 fold enrichment (6-mer frequency, TF over GST control)	1.07 fold enrichment (6-mer frequency, TF over GST control)	1.06 fold enrichment (6-mer frequency, TF over GST control)		
CTGACG	1.17 fold enrichment (6-mer frequency, TF over GST control)	1.03 fold enrichment (6-mer frequency, TF over GST control)	1.2 fold enrichment (6-mer frequency, TF over GST control)	1 fold enrichment (6-mer frequency, TF over GST control)	1.07 fold enrichment (6-mer frequency, TF over GST control)	1.09 fold enrichment (6-mer frequency, TF over GST control)	1.06 fold enrichment (6-mer frequency, TF over GST control)	1.16 fold enrichment (6-mer frequency, TF over GST control)
TTAGTA	1.17 fold enrichment (6-mer frequency, TF over GST control)	1.07 fold enrichment (6-mer frequency, TF over GST control)	1.09 fold enrichment (6-mer frequency, TF over GST control)	1.12 fold enrichment (6-mer frequency, TF over GST control)	1.14 fold enrichment (6-mer frequency, TF over GST control)	1.07 fold enrichment (6-mer frequency, TF over GST control)	1.27 fold enrichment (6-mer frequency, TF over GST control)	1.12 fold enrichment (6-mer frequency, TF over GST control)
